Screens from PubChem BioAssay.
Cycloheximide cs: affects cycloheximide protein synthesis inhibition readout, counter-screen; cell reporter, cycloheximide protein synthesis inhibition counterscreen; max response, %; actives 12% (n = 300,000); AID 2314; in the data active = max response mostly above about 13%, no sharp cut-off; inactive = mostly below about 14%; also: read at 38.3 µM for the half of the compounds with a filed dose; 0% is about no effect
Shiga inhibitor: Shiga toxin inhibition; actives 9.2% (n = 290,000); inhibition, % at 38.7 µM; Vero cells, Shiga toxin protein synthesis inhibition reporter; in the data active = inhibition mostly above about 28%, no sharp cut-off; inactive = mostly below about 43%; also: 0% is about no effect
Pf growth 96h: inhibits malaria parasite growth, 96 h | actives 6.9% (n = 320,000) | P. falciparum luciferase reporter growth, 96 h | Potency, µM (highest dose often 28.7 µM), without a hit: at the highest dose activity change, negative = inhibition, most hits filed as inhibitors | AID 504834; also: potency is read from the fitted curve at half-maximal effect; % is scaled to controls: 0 for no effect and ±100 for the full control effect
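Cell-based qHTS: luciferase-tagged P. falciparum in erythrocytes (2% hematocrit, 0.05% parasitemia final) incubated with compounds for 96 hours, 37 C, 5% CO2; luciferase detection reagent then added and luminescence measured.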
HCMV inh: human cytomegalovirus inhibition. HFF cells, HCMV-luciferase reporter, 72 h; hits give low values. activity change, negative = inhibition, % at 57.5 µM. actives 4.5% (n = 410,000). AID 1259415; in the data active = activity change below about -60%; inconclusive = no clear call, values can overlap the other calls; inactive = above about -39%; also: % is scaled to controls: 0 for no effect and ±100 for the full control effect
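Cell-based, HFFs, 1000 cells/well, 16 h 37C; cpds in DMSO + HCMV-luc, MOI 1 PFU/cell; 72 h 37C; OneGlo luminescence after 5 min RT; norm. to buffer vs Salinomycin 10uM.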
Pf growth 48h: P. falciparum growth inhibition at 48 hours (one generation); Potency, µM (series often up to 28.7 µM), for inactives: at the top dose activity change, negative = inhibition, usual class: inhibitors; P. falciparum luciferase growth in erythrocytes, 48 h; actives 5.9% (n = 310,000); also: potency is read from the fitted curve at half-maximal effect; % is scaled to controls: 0 for no effect and ±100 for the full control effect
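First compound was added to culture medium, then infected red cells at 0.1% parasitemia and 2% hematocrit (final). After incubation at 37 C under 5% CO2, luciferase detection reagent was dispensed and light output recorded.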
Active calls of the source: *; ? = inconclusive; . = no result shown; ! = not active in a repeat; [ ] = dose if it differs, or a comment. This is a sample that favours compounds with a hit; in the whole collection about 20% have one here. Unless noted, calls follow the shape of the dose curve; as a rule, active = well fitted inhibition curve with a large enough effect; inconclusive = small, poorly fitted or top-dose-only effect, or another doubt; inactive = no such curve, though single readings can be large or run the other way.

SMILES	Cycloheximide cs	Shiga inhibitor	Pf growth 96h	HCMV inh	Pf growth 48h
Cc1ccc(NC(=O)c2ccccc2NS(=O)(=O)c2ccc(Cl)s2)cc1	8.9	17.2	?	-98.2*	-8.3%
COc1ccc(-c2csc(Nc3cccnc3)n2)cc1	51.6*	98.8*	-4.8%	13.8	0.0%
Cc1nc(-c2ccc(S(=O)(=O)N3CCN(c4ccccc4F)CC3)cc2)co1	.	.	.	-22.2	.
COc1cnn(-c2ccc(C)cc2)c(=O)c1Cl	51.7*	79.1*	75.1%	-6.0	87.5%
CN(C)CCCN(C(=O)c1ccco1)c1nc(-c2ccc(Cl)cc2)cs1	-7.0	-5.6	-6.9%	112.4	0.0%
Cc1ccc(C(=O)NCCN2C3=NC[C@H](C(C)C)N3C[C@H]2Cc2ccc(O)cc2)cc1Br	3.4	-5.6	2.62µM*	-13.3	4.65µM*
COc1ccc(C2/C=C\CN(C(=O)c3ccc(C)cc3)CC(=O)N2Cc2ccc(F)cc2)cc1 (centres undefined)	82.0*!	163.3*!	?	-2.6	?
COc1ccc(C(C)=O)cc1CSc1nnc(-c2ccncc2)o1	-2.1	-7.0	4.15µM*	-1.7	?
CC(Sc1nnc(C2CC2)n1C)C(=O)Nc1ccc2c(c1)CCC2 (centres undefined)	.	.	-24.7%	32.3	-11.7%
CC(=O)Oc1ccc(OC(C)=O)c(SCCCCCN2CCOCC2)c1	6.8	26.0	7.38µM*	?	5.22µM*
O=C(Nc1nc2c(c(=O)[nH]1)CCCC2)C1CC1	-5.6	6.6	68.4%	66.9	.
Cc1cc(C(=O)COC(=O)C2COc3ccccc3O2)c(C)n1CC1CCCO1 (centres undefined)	8.0	-3.2	4.6%	26.2	5.9%
Cc1ccc(/C=N/Nc2cc(C)nc(N3CCOCC3)n2)cc1	-1.5	11.8	-1.2%	-6.7	29.6%
COc1ccc(Cl)cc1NC(=O)CSc1nc(Nc2ccccc2)nc(N2CCOCC2)n1	-3.2	-10.8	32.6%	-16.8	-2.2%
COc1ccc(-c2cc(C(=O)Nc3cc(OC)cc(C(=O)Nc4cccc(C(F)(F)F)c4)c3)[nH]n2)cc1	2.1	16.0	1.31µM*	-28.3	1.85µM*
C=CCN1C(=Nc2cccnc2)SCC1(O)c1ccc(C)cc1 (centres undefined)	-1.6	28.0	16.1%	.	3.29µM*
Cc1ccc(C(C[N+](=O)[O-])Sc2ccc(N)cc2)cc1 (centres undefined)	8.4	10.5	11.7µM*	-100.5*	?
O=C(Nc1ccc(-c2cn3ccsc3n2)cc1)C1CCCC1	32.4*	32.7	13.9%	87.6	48.4%
O=C(/C=C/NNC(=O)c1ccccc1)c1ccc(Br)cc1	46.7*	70.9*	183.4%	39.2	.
Cc1ccc(N(C)S(=O)(=O)c2cccc(C(=O)OCC(=O)c3c(N)n(C)c(=O)n(C)c3=O)c2)cc1	.	.	.	-26.8	.
CCOc1cc(C=NN=C2c3ccccc3-c3ccccc32)ccc1O	.	.	.	-19.0	.
NC1=NC[C@H](Cc2ccccc2)N1CCc1cc(C(F)(F)F)cc(C(F)(F)F)c1	-3.0	-5.9	?	-10.7	3.29µM*
O=C(O)c1cnn2c(C(F)(F)F)cc(-c3ccco3)nc12	-6.6	-7.5	3.5%	0.0	23.2%
Cn1c(-c2ccc(F)cc2)cnc1NCc1ccccc1	19.7*	54.7	?	-1.0	20.3%
Cc1ccc(O)c(Cn2nnc3ccccc32)c1	.	.	?	-16.4	10.4µM*
SMILES	Cycloheximide cs	Shiga inhibitor	Pf growth 96h	HCMV inh	Pf growth 48h
COc1ccc(NC(=O)CCCCCN2C(=O)CCC2=O)cc1Cl	-1.1	20.2	-33.1%	14.6	.
CN(C(=O)c1ccc2c(c1)OCO2)C1CCCCC1	42.2*	35.7*	107.8%	38.5	77.3%
CCn1ccnc1CN(C)Cc1cn[nH]c1-c1ccc(OC)c(F)c1	-2.5	27.0	6.9%	-72.1*	17.3%
C/C(=N\Nc1ccccc1[N+](=O)[O-])c1ccccc1O	40.7*	90.2*	-13.8%	380.8	165.3%
Cc1cccc(-n2c(/C=C/c3ccccc3O)nc3ccccc3c2=O)c1	.	.	.	-98.2*	.
Cc1ccc(S(=O)(=O)Nc2ccnc(-c3cccnc3)n2)cc1	-5.6	-11.0	17.5%	-17.9	11.1%
CC(=O)c1cccc(N(CC(=O)Nc2ccccc2F)S(C)(=O)=O)c1	-2.3	-4.9	0.0%	0.1	-3.9%[5.75 µM]
O=C(O)c1ccc(NC(=O)c2cccc(S(=O)(=O)Nc3ccc(C(=O)O)cc3)c2)cc1	0.5	-1.9	216.1%	14.4	3.2%
Cc1ccc(-c2nc(N)n(S(C)(=O)=O)n2)cc1	30.1*	40.3	-3.2%	2.7	29.3%
COc1ccccc1N1CCN(C(=O)c2ccc(CS(=O)c3ccccc3C)o2)CC1 (centres undefined)	.	.	.	-7.3	.
Cc1sc2nc(C(C)C)nc(SCC(=O)N3CCN(C(=O)c4ccco4)CC3)c2c1C	-4.9	-3.4	10.9%	-26.2	13.1µM*
N#Cc1ccc(COc2cccnc2[N+](=O)[O-])cc1	8.2	11.5	30.5%	-35.0	?
Fc1ccc(-c2nnn(Cc3ccccc3Cl)n2)cc1	35.9*	99.0*	21.1%	5.2	28.8%
Cc1cccc(CCNC(=O)c2cc3c(=O)[nH]c4ccc(C)cc4c3s2)c1	.	.	.	-1.9	.
CCOC(=O)C1(Cc2ccc(OC)cc2)CCN(C(=O)c2cccc3nccnc23)CC1	9.8	10.0	-16.0%	37.6	-18.1%
COc1ccc(NC(=O)Nc2ccc3c(c2)C(=O)N([C@@H](C)CO)C[C@@H](C)[C@@H](CN(C)S(=O)(=O)c2cccs2)O3)cc1	.	.	.	9.7	.
COC1OCC(O)C(OC(=O)c2ccccc2)C1OC(=O)c1ccccc1 (centres undefined)	.	.	.	-0.3	.
CC1=C(C(=O)OC(C)C)C(c2cccs2)NC(=O)N1 (centres undefined)	10.5	-1.6	16.7%	-27.5	-7.9%
CC1(C(=O)NCCc2c[nH]c3ccccc23)CCN1Cc1ccccc1OC(F)F (centres undefined)	.	.	.	-96.3*	.
O=C(Nc1ccc(Cl)cc1)c1cc(-c2cccs2)on1	8.3*	-3.2	223.1%	-7.3	137.3%
Cc1ccccc1Nc1nc(N)nc(COC(=O)CCS(=O)(=O)c2ccccc2)n1	9.9	20.0	-22.3%	51.4	?
Cc1ccc(C(=O)NCC(=O)N2CCC3(CC2)NCCc2[nH]cnc23)cc1C	-2.0	-2.7	24.5%	18.3	-4.1%
Cc1nnc(NC(=O)C2=COCCO2)s1	.	.	32.4%	-15.5	36.2%
CCSc1ccc([C@@H]2[C@@H]3C(=O)N(CC)C(=O)[C@@H]3[C@]3(C(=O)OC)CCCN23)cc1	.	.	?	33.3	10.4µM*
CCOc1cccc(-c2cc(C(=O)NN)[nH]n2)c1	9.5	18.5	?	-34.9	18.8%
